Screens (PubChem BioAssay)
dFosB activator: mouse delta FosB homodimer activation; purified delta FosB, TAMRA-CDK5 oligo fluorescence polarization; percent of positive-control signal above neutral wells; 340,000 compounds, 0.99% hits; activation, % at 25 µM; P13346;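 active means mean activation above about 17%, with every replicate also reaching it, limit read from the data, passing the limit was not always enough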
TPT1 inhibitor: inhibitors of Candida albicans tRNA 2'-phosphotransferase TPT1; inhibition, % at 5 µM; 300,000 compounds, 0.81% hits; recombinant caTPT1, FP RNA substrate dephosphorylation;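 active means inhibition above the mean of all tested compounds plus 3 SD, set per screening campaign, cut at about 24% in these data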
EBNA-1 inhibitor: blocks EBNA-1 binding to DNA | EBNA-1 DNA binding, fluorescence polarization | 300,000 compounds, 0.34% hits | inhibition, % at 14.8 µM; in the data active means inhibition above about 28%
Rpn11 inh: blocks the human proteasome subunit Rpn11; O00487; human 26S proteasome, Ub4-pepOG fluorescence polarization; 20S core pre-blocked with epoxomicin; inhibition, % at 20 µM; 360,000 compounds, 0.59% hits;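 active means inhibition at 20 µM, scaled to each plate's controls, above about 33%, limit read from the data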
Target sequence (O00487 whole entry, looked up): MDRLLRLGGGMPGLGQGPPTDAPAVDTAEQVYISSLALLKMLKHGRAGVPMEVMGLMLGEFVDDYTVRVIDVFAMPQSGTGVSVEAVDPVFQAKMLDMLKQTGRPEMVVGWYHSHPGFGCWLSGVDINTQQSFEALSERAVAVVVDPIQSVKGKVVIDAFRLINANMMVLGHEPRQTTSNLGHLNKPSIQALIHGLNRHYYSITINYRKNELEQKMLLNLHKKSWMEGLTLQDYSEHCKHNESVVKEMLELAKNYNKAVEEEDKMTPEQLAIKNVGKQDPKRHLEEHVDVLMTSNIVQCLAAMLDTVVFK
ZTA counter: ZTA (EBV) inhibition in EBNA-1 counter-screen | 320,000 compounds, 0.15% hits | ZTA-DNA binding, fluorescence polarization | P03206 | inhibition, % at 11 µM; in the data active means inhibition above about 33%
Target sequence (P03206 whole entry, looked up): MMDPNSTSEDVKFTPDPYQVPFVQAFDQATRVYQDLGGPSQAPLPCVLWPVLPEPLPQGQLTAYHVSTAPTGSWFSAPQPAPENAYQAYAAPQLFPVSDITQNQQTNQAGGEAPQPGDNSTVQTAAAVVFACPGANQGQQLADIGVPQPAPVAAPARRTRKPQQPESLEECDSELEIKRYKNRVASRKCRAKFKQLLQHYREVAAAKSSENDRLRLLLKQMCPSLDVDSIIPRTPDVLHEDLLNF
NR3A LBD binder: NR3A (human) ligand-binding domain modulation; 340,000 compounds, 2.5% hits; Tm shift relative to glycine control, % at 25 µM; NR3A LBD differential scanning fluorimetry, Tm shift; 0% = protein alone, 100% = glycine-bound protein; AID 1259313;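 active means melting temperature shift of at least 10% of the positive control shift, at one fixed dose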
Of the large screens only hits and unclear results are named; the others gave an inactive call. An excerpt weighted towards active compounds, which were near 4.5% of everything screened.

CN(C)Cc1c(C(=O)N/N=C/c2ccccc2OCc2c(F)cccc2Cl)nnn1-c1nonc1N	none
CCOc1ccc(NC(=S)Nc2ccccc2C2(C)CC2)cc1	none
O=C(COc1ccccc1Br)N1CCN(C(=O)c2ccco2)CC1	none
N=C1/C(=C\c2ccc(-c3cc(Cl)cc(Cl)c3)o2)C(=O)N=C2SC=C(c3ccccc3)N12	NR3A LBD binder 23.5
COc1ccc(S(=O)(=O)N2CCOCC2)cc1NC(=O)Cn1nnc2ccccc2c1=O	none
O=C(c1cc(Cl)ccc1O)N1CCN(S(=O)(=O)Cc2ccccc2)CC1	none (no result: TPT1 inhibitor, EBNA-1 inhibitor, ZTA counter)
CCOc1ccc(-n2nc3c(SCCN4CCCC4)nnc(C)c3c2C)cc1	none
COc1ccc(NC(=O)Nc2nnc(CC(=O)NCc3ccccc3)s2)cc1	none
COc1ccc(-c2nnc(SCC(=O)c3ccc[nH]3)o2)cc1	none
O=C(Nc1ccc(Cl)cc1)Nc1ccc(Cl)c(Cl)c1	NR3A LBD binder 16 (no result: dFosB activator, TPT1 inhibitor, EBNA-1 inhibitor, Rpn11 inh)
COc1ccc(N2C(=O)C3C4C=CC(c5ccccc5)(C3C2=O)C2C(=O)N(c3ccc(OC)cc3)C(=O)C42)cc1 (stereo not given)	NR3A LBD binder 12
CSc1ccccc1NC(=O)CN1CC(C)OC(C)C1 (stereo not given)	none
CC1(C)Oc2ccc3ccc(=O)oc3c2/C(=C/Nc2ccccn2)C1=O	NR3A LBD binder 15
COc1ccc(OC)c2c(C)c(C)[nH]c12	NR3A LBD binder 10
O=C(Nc1cnn(Cc2ccc(F)cc2)c1)C(c1ccccc1)c1ccccc1	NR3A LBD binder 20
COc1ccc(NC(=O)NNC(=O)CCC(=O)Nc2ccccc2Cl)cc1	none
CCOCCOC(=O)c1[nH]c2c(c1C)C(=O)CC(c1ccccc1)C2 (stereo not given)	none (no result: NR3A LBD binder)
Cc1ccc(C(CC(=O)N2CCCCC2)c2ccccc2)c(O)c1C (stereo not given)	NR3A LBD binder 13
N/C(=N\OC(=O)/C=C/c1ccccc1Cl)c1ccncc1	NR3A LBD binder 12
CCOC(=O)C1=C(C)N=c2s/c(=C\c3cccc(OCC(=O)O)c3)c(=O)n2C1c1ccccc1 (stereo not given)	none (no result: TPT1 inhibitor, EBNA-1 inhibitor, ZTA counter)
O=C(Nc1ccc2c(c1)OCO2)Nc1ccc2c(c1)OCO2	none
CC1=C(C(=O)N2CCOCC2)CC(CC(=O)NCc2cccc3ccccc23)C(=O)N1Cc1ccc(C(C)(C)C)cc1 (stereo not given)	none (no result: dFosB activator, TPT1 inhibitor, EBNA-1 inhibitor, ZTA counter, NR3A LBD binder)
CCn1c2ccccc2c2cc(/C=N/NC(=O)c3cc(O)cc(O)c3)ccc21	NR3A LBD binder 21.0
N#CCC(=O)Nc1ccc(C(=O)NCCc2c[nH]c3ccccc23)cc1	NR3A LBD binder 18.4
CCOC(=O)c1ccc(N2CCN(c3ccccc3F)CC2)c(NC(=O)Nc2ccccc2)c1	none
CCNC(=S)Nc1ccc2c(c1)oc1ccccc12	NR3A LBD binder 10
O=C(Nc1cnn(Cc2ccc(F)cc2)c1)c1cnccn1	none
O=S(=O)(Nc1cccc(F)c1)c1ccc(S(=O)(=O)N2CCOCC2)cc1	none (no result: dFosB activator, TPT1 inhibitor, EBNA-1 inhibitor, ZTA counter, NR3A LBD binder)
Cc1c(C(=O)NC(=S)NCC(C)C)oc2ccccc12	NR3A LBD binder 18
CCN(Cc1cnn(C)c1)C(=O)CC1C(=O)NCCN1Cc1cccc(OC)c1OC (stereo not given)	none
O=C(CSc1nc2cc3ccccc3cc2[nH]1)Nc1ccc(F)cc1	NR3A LBD binder 17.3
Cc1ccc(CNC(=O)C2CCN(C(=O)Nc3ccccc3)CC2)cc1	none
COc1ccc(OC)c(NC(=O)c2cc(-c3cc(Cl)ccc3O)n[nH]2)c1	dFosB activator inconclusive, NR3A LBD binder 33.2
CCN(CC)S(=O)(=O)c1ccc(OC)c(NC(=O)Cn2cnc3c2c(=O)n(C)c(=O)n3C)c1	none
Cc1ccc(-c2cc(C(=O)Nc3ccc(S(=O)(=O)Nc4nccs4)cc3)c3ccccc3n2)c(C)c1	NR3A LBD binder 15
Nc1ccccc1Nc1cc(-c2ccccc2)nn1-c1cccc(Cl)c1	NR3A LBD binder 11
O=C(Nc1cccc([N+](=O)[O-])c1)c1ccn[nH]1	none
COc1ccccc1CNC(=O)c1ccccc1OCc1ccc(F)cc1	NR3A LBD binder 22.8
O=C(NNc1ccccc1Br)C(O)(c1cccc(C(F)(F)F)c1)c1cccc(C(F)(F)F)c1	NR3A LBD binder 31.9
O=C(c1ccc(S(=O)(=O)N2CCCCC2)cc1)N1CCN(CCN2C(=O)c3cccc4cccc(c34)C2=O)CC1	none
O=C(Nc1ccccc1)Nc1ccccc1Br	none
COC(=O)c1cccc(NC(=O)CSc2nnc(C)o2)c1	none
O=C(NCCOc1ccccc1)c1ncn[nH]1	NR3A LBD binder 10
COc1ccc(O)c(CN2CCC(n3nccc3NC(=O)CCOc3ccccc3)CC2)c1	none
COc1cc(NC(=O)CSc2nc3[nH]ncc3c(=O)n2-c2ccc(Cl)cc2)cc(OC)c1	NR3A LBD binder 13
Nc1nccc(/C=C/c2c(F)cccc2Cl)n1	none
O=C(Cc1ccc(Cl)cc1Cl)Nc1cccc(S(=O)(=O)Nc2ccccc2F)c1	NR3A LBD binder 26
CNC(=O)c1sc(N2N=C3/C(=C\c4ccccc4)CCCC3C2c2ccccc2)nc1C (stereo not given)	none (no result: TPT1 inhibitor, EBNA-1 inhibitor, ZTA counter)
C=CCn1c(=O)c2c(nc3n2CC(C)CN3Cc2ccccc2)n(C)c1=O (stereo not given)	none
COC(=O)c1ccc(NC(=O)C2CCN(C(=O)Nc3ccccc3)CC2)cc1	none (no result: TPT1 inhibitor, EBNA-1 inhibitor)
Oc1ccccc1-c1nc2c3ccccc3c3ccccc3c2[nH]1	NR3A LBD binder 37
Cc1cccc(NC(=O)CSc2nc3ccccc3nc2N2CCCC2)c1C	none
COc1ccccc1CCNC(=O)c1cccc(S(=O)(=O)NCc2ccccc2)c1	none
CCOc1ccc(NC(=O)c2ccc3nccnc3c2)cc1	none
Nc1nn2c(C(F)(F)F)cc(=O)[nH]c2c1N=Nc1cccc(F)c1	NR3A LBD binder 21.1
O=C(Nc1ccccc1)Nc1ccc2ccccc2c1	NR3A LBD binder 26
CC(C)Cc1ccc(C(C)C(=O)OCC(=O)c2c[nH]c3ccccc23)cc1 (stereo not given)	NR3A LBD binder 22.7
CCOc1cccc(-c2c(C(=O)N/N=C/c3cccnc3)nnn2-c2nonc2N)c1	none
